Rows were chosen to be rich in hits. Some 21% of all compounds tested hit in one or more screens of this group.
Cycloheximide cs: counter-screen for Shiga toxin inhibitors: cycloheximide protein synthesis inhibition; hit rate 12% among 300,000; cell reporter, cycloheximide protein synthesis inhibition counterscreen; max response, %; in the data active means max response mostly above about 13%, no sharp cut-off; inactive means mostly below about 14%; further: read at 38.3 µM for the half of the compounds with a filed dose
Pf growth 96h: P. falciparum growth inhibition at 96 hour, primary screen for plastid delayed-death inhibitors | hit rate 6.9% among 320,000 | Potency, µM (series often up to 28.7 µM), actives largely listed as inhibitors | P. falciparum luciferase reporter growth, 96 h | AID 504834
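Erythrocytes infected with luciferase-expressing P. falciparum were dispensed at 2% hematocrit and 0.05% parasitemia (final), then incubated with compounds 96 hours at 37 C in 5% CO2. Luminescence after detection reagent addition reported growth.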
NS1 function inh: influenza NS1 inhibition. Potency, µM (highest dose often 46.1 µM). hit rate 0.4% among 270,000. AID 2326; calls by dose curve; further: actives are rising curves; nearly all actives have a fitted effect of over 50% in size
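Compounds were scored for reversing the slow growth caused by influenza A NS1 in S. cerevisiae, measured by optical density at 600 nm. Assay medium contained 2% galactose at pH 6.0; NS1-free yeast of the same strain were the positive control.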
Pf growth 48h: inhibits P. falciparum growth in the first generation, 48 h | P. falciparum luciferase growth in erythrocytes, 48 h | Potency, µM (titrated, usually from 28.7 µM), usual class: inhibitors | hit rate 5.9% among 310,000 | AID 504832
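First compound was added to culture medium, then infected red cells at 0.1% parasitemia and 2% hematocrit (final). After incubation at 37 C under 5% CO2, luciferase detection reagent was dispensed and light output recorded.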
Giardia FBPA inh: Giardia lamblia aldolase inhibition. Potency, µM (titrated, usually from 59.6 µM), hits mostly inhibitors. purified Giardia FBPA. hit rate 0.71% among 290,000. A8B2U2; further: nearly all actives have a fitted effect of over 55% in size
Target sequence (A8B2U2 whole entry, looked up): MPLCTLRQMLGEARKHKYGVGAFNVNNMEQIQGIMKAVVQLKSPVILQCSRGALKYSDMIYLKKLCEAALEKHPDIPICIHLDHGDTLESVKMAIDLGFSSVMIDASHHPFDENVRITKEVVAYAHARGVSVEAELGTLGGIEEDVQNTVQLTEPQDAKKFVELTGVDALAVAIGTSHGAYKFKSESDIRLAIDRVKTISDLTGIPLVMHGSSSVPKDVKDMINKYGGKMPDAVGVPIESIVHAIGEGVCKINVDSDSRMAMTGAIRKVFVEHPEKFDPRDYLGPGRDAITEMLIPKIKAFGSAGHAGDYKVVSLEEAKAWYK
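Giardia FBPA (40 nM reagent) was preincubated 10 min at RT with compound (up to 57.5 uM final), then substrate plus GAPDH/TPI/NAD/arsenate coupling system with diaphorase/resazurin was added; resorufin fluorescence (525/598 nm) was read after 20 min.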
Shiga toxin inh: inhibitors of Shiga toxin in Vero cells; Vero cells, Shiga toxin protein synthesis inhibition reporter; inhibition, % at 38.7 µM; hit rate 9.2% among 290,000; in the data active means inhibition mostly above about 28%, no sharp cut-off; inactive means mostly below about 43%
Large screens that a line does not name were inactive. Unless noted, the call rests on the fitted dose curve; in most records, active means well fitted curve in the direction sought with a large enough effect; inconclusive means small, poorly fitted or top-dose-only effect, or another doubt; inactive means no such curve, though single readings can be large; an effect the other way counts as inactive or inconclusive.

Cc1ccccc1Cn1ccc(NC(=O)c2nn3cccnc3c2Cl)n1	Cycloheximide cs 22.2
CCOc1ccc(NC(=O)COc2nsnc2N2CCCCC2)cc1	Pf growth 96h 12µM
O=C(Nc1nccs1)c1cccc(S(=O)(=O)N2CCCCC2)c1	Pf growth 96h 15µM
O=C(Nc1ccccc1F)c1ccc2snnc2c1	Cycloheximide cs 38, Shiga toxin inh 60
CC(C)(C)CN1CCNC[C@H]1Cc1cccc2ccccc12	Pf growth 96h 9.3µM, Pf growth 48h inconclusive (no result: Cycloheximide cs, NS1 function inh, Giardia FBPA inh, Shiga toxin inh)
NS(=O)(=O)OCCCCCc1ccccc1	Cycloheximide cs 14.3
Nc1nnc(SCC(=O)c2ccco2)s1	none
C/C(=N\Nc1ccc(Cl)cc1)c1ccncc1	Cycloheximide cs 21, Pf growth 96h inconclusive, Pf growth 48h inconclusive
NC(=O)C1=C[C@H](c2ccc(C(F)(F)F)cc2)C[C@H](OCCCCO)O1	Giardia FBPA inh inconclusive
O=C(Nc1cc(S(=O)(=O)N2CCOCC2)ccc1N1CCOCC1)c1ccc(S(=O)(=O)N2CCCCC2)cc1	Pf growth 96h inconclusive, Pf growth 48h 11.7µM
COC(=O)Nc1ccc(SCC(=O)c2ccc(Cl)cc2)cc1	Pf growth 96h inconclusive
CC(C)Oc1ccc(C(=O)NCc2ccco2)cc1	Cycloheximide cs 29.1, Pf growth 48h inconclusive, Shiga toxin inh 38.1
CCOc1ccccc1NC(=O)CSc1ccc([N+](=O)[O-])cc1	Pf growth 96h 2.3µM, Pf growth 48h 2.9µM (no result: NS1 function inh)
CCOC(=O)Cc1csc(NC(=O)CSc2ncnc3c2cnn3-c2ccccc2Cl)n1	Pf growth 48h 7.38µM (no result: Pf growth 96h)
O=C(OCc1ccccc1)/C(=C/c1cccc2ccccc12)NC(=O)c1ccccc1	Pf growth 96h inconclusive, Pf growth 48h 6.6µM
CCC(C(=O)NC1CCCCC1)n1c(SCc2cccc(C)c2)nc2ccncc21 (stereo not given)	Cycloheximide cs 26
C[n+]1nc(Nc2cccc(F)c2)sc1-c1ccc(C(=O)O)cc1	none
N#Cc1ccc(COC(=O)CN2C(=O)NC3(CCCC3)C2=O)cc1	Pf growth 48h inconclusive (no result: Cycloheximide cs, NS1 function inh, Giardia FBPA inh, Shiga toxin inh)
O=C(CCCc1ccccc1)NCc1ccccn1	none (no result: Shiga toxin inh)
O=C(N/N=C/c1cc(Br)c(O)c(Br)c1)c1cccc(C(F)(F)F)c1	Pf growth 96h inconclusive
CC(=O)Nc1ccc(NC(=O)CN2CCN(c3ccccn3)CC2)cc1	none
O=C1C2C3C=CC(C3)C2C(=O)N1c1ccc2ccccc2n1 (stereo not given)	none
O=C1[C@@H]2[C@H]3[C@H](O)[C@H](O)C/C(=N/OC[C@@H](O)COCc4ccco4)[C@@H]3CC[C@H]2C(=O)N1c1ccc(F)cc1F	none (no result: Cycloheximide cs, Pf growth 96h, NS1 function inh, Pf growth 48h, Shiga toxin inh)
Cc1ccc(C(=O)Oc2oc(-c3ccco3)nc2C=Nc2ccccc2)cc1	Cycloheximide cs 31, Shiga toxin inh 89 (no result: Giardia FBPA inh)
CN(CC(=O)Nc1ccc2c(c1)OCCO2)S(=O)(=O)c1ccc(F)cc1	Cycloheximide cs 27, Pf growth 96h inconclusive, Shiga toxin inh 117
O=C(CSc1ccc(Br)cc1)NC1CCS(=O)(=O)C1 (stereo not given)	none (no result: Cycloheximide cs, NS1 function inh, Giardia FBPA inh, Shiga toxin inh)
Cn1/c(=N/NC(=O)c2ccccc2Br)sc2ccccc21	Cycloheximide cs 36.5, Shiga toxin inh 87.4 (no result: NS1 function inh)
COc1ccc(CC(=O)NNc2ncnc3c2cnn3Cc2ccccc2)cc1OC	Pf growth 96h inconclusive, Pf growth 48h inconclusive
C=CCNC(=S)NN=C1CCCCCCC1	Pf growth 48h 8.3µM, Giardia FBPA inh inconclusive (no result: NS1 function inh)

Compound activity from PubChem.
